Reference: the supplement of paper PMC8728848
The sample as a whole holds a higher share of the strongest signals than the screen did.

Legend:
Experiment in all cases: glycan array binding signal (z-score within array); higher = stronger binding
Details in all cases: glycan notation: IUPAC condensed, linker removed
[1] = biological target: Fuc(a1-3)[Gal(b1-4)]GlcNAc(b1-2)Man(a1-3)[Fuc(a1-3)[Gal(b1-4)]GlcNAc(b1-2)Man(a1-6)]Man(b1-4)GlcNAc(b1-4)GlcNAc
Outline: (§1)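 Negative Z-scores can be read as non-binding. The Z-score is calculated within each array and then averaged across arrays of one protein sequence at different concentrations or buffers and across linkers. Arrays, 3228 in all, were curated from the Consortium for Functional Glycomics database and kept only where the protein sequence was available.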

[2] = biological target: Fuc(a1-3)[Gal(b1-4)]GlcNAc(b1-3)Gal(b1-3)[Fuc(a1-4)]GlcNAc
Outline: as §1

[3] = biological target: Fuc(a1-3)[Gal3S(b1-4)]Glc
Outline: as §1

[4] = biological target: Fuc(a1-3)[GalNAc(b1-4)]GlcNAc
Outline: as §1

[5] = biological target: Gal(a1-3)Gal(b1-3)GlcNAc(b1-6)GalNAc
Outline: as §1

Gal(a1-3)Gal(b1-4)GlcNAc = biological target: Gal(a1-3)Gal(b1-4)GlcNAc
Outline: as §1

[6] = biological target: Gal(a1-3)Gal(b1-4)GlcNAc(b1-3)GalNAc
Outline: as §1

[7] = biological target: Gal(a1-3)Gal(b1-4)[Fuc(a1-3)]GlcNAc
Outline: as §1

[8] = biological target: Gal(b1-3)GlcNAc(b1-3)Gal(b1-3)GlcNAc
Outline: as §1

[9] = biological target: Gal(b1-3)GlcNAc(b1-3)Gal(b1-4)GlcNAc
Outline: as §1

[10] = biological target: Gal(b1-3)GlcNAc(b1-3)Gal(b1-4)[Fuc(a1-3)]GlcNAc
Outline: as §1

Gal(b1-4)Glc6S = biological target: Gal(b1-4)Glc6S
Outline: as §1

[11] = biological target: Gal(b1-4)GlcNAc(a1-6)Gal(b1-4)GlcNAc
Outline: as §1

[12] = biological target: Gal(b1-4)GlcNAc(b1-2)Man(a1-3)Man(b1-4)GlcNAc(b1-4)GlcNAc
Outline: as §1

[13] = biological target: Gal(b1-4)GlcNAc(b1-2)Man(a1-3)[GlcNAc(b1-4)][Gal(b1-4)GlcNAc(b1-2)Man(a1-6)]Man(b1-4)GlcNAc(b1-4)GlcNAc
Outline: as §1

[14] = biological target: Gal(b1-4)GlcNAc(b1-2)Man(a1-6)[GlcNAc(b1-2)Man(a1-3)]Man(b1-4)GlcNAc(b1-4)GlcNAc
Outline: as §1

[15] = biological target: Gal(b1-4)GlcNAc(b1-3)Gal(b1-4)GlcNAc(b1-3)Gal(b1-4)GlcNAc(b1-2)Man(a1-3)[Gal(b1-4)GlcNAc(b1-3)Gal(b1-4)GlcNAc(b1-3)Gal(b1-4)GlcNAc(b1-2)Man(a1-6)]Man(b1-4)GlcNAc(b1-4)GlcNAc
Outline: as §1

[16] = biological target: Gal(b1-4)GlcNAc(b1-3)Gal(b1-4)GlcNAc(b1-3)Gal(b1-4)GlcNAc(b1-2)Man(a1-3)[Gal(b1-4)GlcNAc(b1-3)Gal(b1-4)GlcNAc(b1-3)Gal(b1-4)GlcNAc(b1-2)Man(a1-6)]Man(b1-4)GlcNAc(b1-4)[Fuc(a1-6)]GlcNAc
Outline: as §1

[17] = biological target: Gal(b1-4)GlcNAc(b1-3)Gal(b1-4)GlcNAc(b1-3)Gal(b1-4)GlcNAc(b1-2)[Gal(b1-4)GlcNAc(b1-3)Gal(b1-4)GlcNAc(b1-3)Gal(b1-4)GlcNAc(b1-6)]Man(a1-6)[Gal(b1-4)GlcNAc(b1-3)Gal(b1-4)GlcNAc(b1-3)Gal(b1-4)GlcNAc(b1-2)Man(a1-3)]Man(b1-4)GlcNAc(b1-4)[Fuc(a1-6)]GlcNAc
Outline: as §1

[18] = biological target: Gal(b1-4)GlcNAc(b1-3)Gal(b1-4)GlcNAc(b1-3)Gal(b1-4)GlcNAc(b1-3)Gal(b1-4)GlcNAc(b1-2)Man(a1-3)[Gal(b1-4)GlcNAc(b1-3)Gal(b1-4)GlcNAc(b1-3)Gal(b1-4)GlcNAc(b1-3)Gal(b1-4)GlcNAc(b1-2)Man(a1-6)]Man(b1-4)GlcNAc(b1-4)[Fuc(a1-6)]GlcNAc
Outline: as §1

[19] = biological target: Gal(b1-4)GlcNAc(b1-3)Gal(b1-4)GlcNAc(b1-3)Gal(b1-4)GlcNAc(b1-3)Gal(b1-4)GlcNAc(b1-3)Gal(b1-4)GlcNAc(b1-2)Man(a1-3)[Gal(b1-4)GlcNAc(b1-3)Gal(b1-4)GlcNAc(b1-3)Gal(b1-4)GlcNAc(b1-3)Gal(b1-4)GlcNAc(b1-3)Gal(b1-4)GlcNAc(b1-2)Man(a1-6)]Man(b1-4)GlcNAc(b1-4)GlcNAc
Outline: as §1

[20] = biological target: Gal(b1-4)GlcNAc(b1-3)Gal(b1-4)GlcNAc(b1-3)Gal(b1-4)GlcNAc(b1-3)Gal(b1-4)GlcNAc(b1-3)Gal(b1-4)GlcNAc(b1-2)[Gal(b1-4)GlcNAc(b1-3)Gal(b1-4)GlcNAc(b1-3)Gal(b1-4)GlcNAc(b1-3)Gal(b1-4)GlcNAc(b1-3)Gal(b1-4)GlcNAc(b1-6)]Man(a1-6)[Gal(b1-4)GlcNAc(b1-3)Gal(b1-4)GlcNAc(b1-3)Gal(b1-4)GlcNAc(b1-3)Gal(b1-4)GlcNAc(b1-3)Gal(b1-4)GlcNAc(b1-2)Man(a1-3)]Man(b1-4)GlcNAc(b1-4)[Fuc(a1-6)]GlcNAc
Outline: as §1

[21] = biological target: Gal(b1-4)GlcNAc(b1-3)[Gal(b1-4)GlcNAc(b1-6)]Gal(b1-4)GlcNAc
Outline: as §1

[22] = biological target: Gal(b1-4)GlcNAc(b1-3)[GlcNAc(b1-6)]Gal(b1-4)GlcNAc
Outline: as §1

Gal6S(b1-3)GlcNAc6S = biological target: Gal6S(b1-3)GlcNAc6S
Outline: as §1

Gal6S(b1-4)Glc = biological target: Gal6S(b1-4)Glc
Outline: as §1

[23] = biological target: GalNAc(b1-4)GlcNAc(b1-3)GalNAc(b1-4)GlcNAc
Outline: as §1

GalNAc(b1-4)GlcNAc6S = biological target: GalNAc(b1-4)GlcNAc6S
Outline: as §1

[24] = biological target: GlcNAc(a1-4)Gal(b1-4)GlcNAc(b1-3)Gal(b1-4)GlcNAc
Outline: as §1

[25] = biological target: GlcNAc(b1-2)Man(a1-3)[GlcNAc(b1-4)][GlcNAc(b1-2)Man(a1-6)]Man(b1-4)GlcNAc(b1-4)[Fuc(a1-6)]GlcNAc
Outline: as §1

B1: CC1G-10077 (Coprinopsis cinerea), A8NDT7 (protein)
chain: MALNEGVYWIRNSRFTNKVLDLDAANVAKGTSILDFNEHGTFNENHNQLWIVERFQSRDTYLIRSVHSNLVLDLSQGLSANGTPILCWTQHGGTNQQWRIEWVKDDNKTPLYRIVSVATGTAISHNEDDSSAYTVAWSVDDGPKQLWSFDPFVTPLLYRLRVKSTSRVLDLAAASADNGTLALAWEQHTAITKRNQLWWLPYRSGAEEYTIQCLETSTVADLSGGNSGNGTPIYGWQSHGGRNQQWKFEPTSDSGDYYHIKNVEGGSVMDAYMNDSQKRVGGWSNNGGDNQKWLLDPLPSPGPGWVLIQNGGTGKFLCSTPSGDIGTADGPETVYDYSVQWRFIQREYTGVYHVVNRATGAYLRQIGTSMPSIGLAEENDDELKDWWMLETYDNSEIGLASIISRWTGNVLDHYGGVSVQALDNNTENSYRSWAIIPARDWLTSFSLVNGQGGLCLAAQYAREETRLSTTANVNDFHAQWVFRKPSGSSGYTIQNKYNNHYVGGTSARWELVVCCNKYFGIRNTSTQKYLAIEDGQVTFQDQDMTDRKQCWELCSGRATDTSGNDYDLIYMDDDLLEVMIPWVGDKQGDLKHYIEKRATKKPPKDKGGWQLPAAGLIKKPKFNDIRQLLQELIEQWEWDVVNEEREQIQTLVSIDEAEARRLLGRRPHPDIVAAYQRSRSSTLFRIDRQGYFNIAGDRYVNIQGQYGDDSYFHIALPVGVRFGREQIRRFLRDSLDRSTSVTITPTTCKPPSGGPDYNRDPDSDGDNSWIKWTIAVVGTSAIKHSEL
glycan array binding signal (z-score) [1]: -0.467
glycan array binding signal (z-score) [2]: -0.51
glycan array binding signal (z-score) [3]: -0.424
glycan array binding signal (z-score) [4]: -0.4
glycan array binding signal (z-score) [5]: 1.19
glycan array binding signal (z-score) (Gal(a1-3)Gal(b1-4)GlcNAc): 0.177
glycan array binding signal (z-score) [6]: -0.3
glycan array binding signal (z-score) [7]: 0.744
glycan array binding signal (z-score) [8]: 0.08
glycan array binding signal (z-score) [9]: 0.142
glycan array binding signal (z-score) [10]: 0.199
glycan array binding signal (z-score) (Gal(b1-4)Glc6S): -0.024
glycan array binding signal (z-score) [11]: 3.26
glycan array binding signal (z-score) [12]: 1.15
glycan array binding signal (z-score) [13]: 0.424
glycan array binding signal (z-score) [14]: 3.12
glycan array binding signal (z-score) [15]: 2.19
glycan array binding signal (z-score) [16]: 3.5
glycan array binding signal (z-score) [17]: 3.22
glycan array binding signal (z-score) [18]: 3.19
glycan array binding signal (z-score) [19]: 3.72
glycan array binding signal (z-score) [20]: 3.25
glycan array binding signal (z-score) [21]: 1.18
glycan array binding signal (z-score) [22]: 3.85
glycan array binding signal (z-score) (Gal6S(b1-3)GlcNAc6S): -0.314
glycan array binding signal (z-score) (Gal6S(b1-4)Glc): 0.062
glycan array binding signal (z-score) [23]: 4.2
glycan array binding signal (z-score) (GalNAc(b1-4)GlcNAc6S): 4.35
glycan array binding signal (z-score) [24]: -0.431
glycan array binding signal (z-score) [25]: -0.482
